Shown is part of a subset that was picked to be rich in hits.
Tgondii IFNg – T. gondii growth inhibition with IFN-gamma, primary screen, cell-based; Toxoplasma gondii growth in IFN-gamma-treated host cells; active compounds read low; activity change, negative = inhibition, % (no concentration beside the values); hit rate 3.8% among 69,000; in the data active = activity change below about -70%, passing the limit was not always enough;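 note: host cells are HeLa cells infected with Toxoplasma gondii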
* hit, by the source's call; ! = a repeat was not active.

For CC(NCCC(c1ccccc1)c1ccccc1)c1ccccc1 (centres undefined) the results were Tgondii IFNg -82*!.
For CC(=O)N[C@@H](Cc1ccccc1)C(=O)N1C[C@@H]2[C@H](C1)c1ccccc1[C@@H]2NC(C)=O the results were Tgondii IFNg -45.
Screening COCC1CN(C(=O)c2ccncc2F)Cc2nccn2C1 (centres undefined) returned Tgondii IFNg -2.
For CC(C)c1nccn1CCCNC(=O)c1ccc(-c2ccc(N)nc2)nc1 the results were Tgondii IFNg -7.
`Cc1cccc(-c2nnc(-c3nc(NC4CCS(=O)(=O)C4)c4ccccc4n3)o2)c1` (centres undefined) gave Tgondii IFNg -96*.
`COc1cccc(Cn2c(-c3sccc3C)n[nH]c2=O)c1` gave Tgondii IFNg 12.
`Fc1ccc(N2CCC3(CC2)CC(c2cccnc2)CO3)cc1` (centres undefined) gave Tgondii IFNg -82*.
For CSc1ccccc1NC(=O)CCC(=O)N1CCC[C@H]1CO the results were Tgondii IFNg 3.
`Cc1nn(C)c(Cl)c1S(=O)(=O)N1CCC(c2nnc3n2CCCCC3)CC1` gave Tgondii IFNg 1.
COc1cccc(NC(=O)CN2C(=O)CCc3cc(S(=O)(=O)N4CCC(C)CC4)ccc32)c1 was read as Tgondii IFNg -41.
`COc1ccc(-c2ccc(OCCNC(=O)c3sc(-c4ccccc4)nc3C)nn2)cc1` gave Tgondii IFNg -5.
CC(Cc1ccsc1)NC(=O)c1cc(Cn2cnc3ccccc32)[nH]n1 (centres undefined) was read as Tgondii IFNg 3.
`Cc1cc(C)n(-c2ccc(CCC(=O)Nc3nc(-c4ccccn4)cs3)cc2)n1` gave Tgondii IFNg -98*.
Screening C=CC(=O)Nc1cccc(Oc2nc(Nc3ccc(N4CCN(C)CC4)cc3OC)ncc2Cl)c1 returned Tgondii IFNg -67.
For O=C1c2ccccc2C(=O)N1CNc1ccc(N2CCOCC2)cc1 the results were Tgondii IFNg 16.
O=C(NCCc1csc(-c2ccccc2)n1)[C@H]1CCCN1C(=O)COc1ccccc1 was read as Tgondii IFNg 14.
For O=C(O)c1c2ccccc2nc2ccccc12 the results were Tgondii IFNg -75*.
`COCC1CN(C(=O)Cc2cccc(F)c2)Cc2ccnn2C1` (centres undefined) gave Tgondii IFNg 51.
CCn1nc(C)c(C(C)NC(=O)c2noc(C)c2Cc2c(C)noc2C)c1C (centres undefined) was read as Tgondii IFNg 13.
Screening Cc1cc(C(=O)N2CCCC(Nc3ccc4c(c3)OCCO4)C2)c(=O)[nH]c1C (centres undefined) returned Tgondii IFNg -5.
Screening CSc1cccc(NC(=O)Cn2c(=O)ccc3cc(S(=O)(=O)N4CCC(C)CC4)ccc32)c1 returned Tgondii IFNg -65.
For CCCCN(C)C(=O)c1nc(-c2cccc(F)c2)n2c1CCCCC2 the results were Tgondii IFNg -17.
`COc1cccc(Nc2nc(C3CCNCC3)c3ccccn23)c1` gave Tgondii IFNg 375.
COc1ccc(CNC(=O)c2nc(Nc3ccc(C)cc3)c3ccccc3n2)cc1OC was read as Tgondii IFNg -24.
CC(=O)N1CCC(C(=O)NCc2ccccc2)(N(Cc2ccccc2C)C(=O)c2ccc(C)cc2)CC1 was read as Tgondii IFNg 36.
`CCCS(=O)(=O)N1CCC(N(C)Cc2cccnc2)CC1C(=O)O` (centres undefined) gave Tgondii IFNg 7.
For OC(C#CC(O)(c1ccccc1)c1ccccc1)(c1ccccc1)c1ccccc1 the results were Tgondii IFNg -93*.
For c1ccc(-c2nnc(-c3nc(NCCc4cccs4)c4ccccc4n3)o2)cc1 the results were Tgondii IFNg -40.
For CCc1nccc(CN2CCN(C)C3(CCN(C(=O)C(C)(C)C)CC3)C2)n1 the results were Tgondii IFNg 10.
Screening C/C=C/c1ccc2c(c1)O[C@@H](CN(C)C(=O)Nc1ccc(OC)cc1)[C@@H](C)CN([C@@H](C)CO)S2(=O)=O returned Tgondii IFNg 100.
Screening CSc1sc(C(=O)N2CCc3ccccc32)cc1S(=O)(=O)C(C)C returned Tgondii IFNg 33.
`CCc1cccc(NC(=O)Cn2ncc3c(N4CCN(c5ccccc5)CC4)ncnc32)c1` gave Tgondii IFNg -82*.
Screening N#Cc1cnn(-c2ncnc3c2cnn3-c2ccccc2)c1N returned Tgondii IFNg -93*.
Screening COCCN1C(=O)CCc2cc(NC(=O)C3CCC3)ccc21 returned Tgondii IFNg 31.
`c1ccc2c(-c3c[nH]c4ccccc34)c3ccccc3nc2c1` gave Tgondii IFNg -86*.
`CS(=O)(=O)N1CCCc2cc(C(=O)O)ccc21` gave Tgondii IFNg -28.
For Cc1ccc(C2(O)CCN(C(=O)c3cnn(-c4ccccn4)c3C)CC2)nc1 the results were Tgondii IFNg -37.
CO[C@H]1C=CO[C@@]2(C)Oc3c(C)c(O)c4c(O)c(c5c(nc6cc(C)ccn65)c4c3C2=O)NC(=O)/C(C)=C\C=C/[C@H](C)[C@H](O)[C@@H](C)C(O)[C@@H](C)[C@H](OC(C)=O)[C@@H]1C (some centres undefined) was read as Tgondii IFNg 2.
For Cc1ccc(-c2noc(-c3nnn(Cc4nc(-c5ccccc5)oc4C)c3C)n2)cc1C the results were Tgondii IFNg -4.
`Cc1ccc(NC(=O)c2nnn(Cc3nc(-c4ccc(Cl)cc4)oc3C)c2C)c(Br)c1` gave Tgondii IFNg 54.

Screening data from PubChem BioAssay.
